# In PubChem BioAssay AID1851 (National Center for Advancing Translational Sciences (NCATS), 2009):
# In all, about 16,000 compounds went through this assay and about 4,000 (25%) were called active. Roughly 26% stayed inconclusive and do not appear here. Calls come from the whole dose curve; as a rule, active = well fitted curve in the direction sought with a large enough effect; inconclusive = small, poorly fitted or top-dose-only effect, or effect the other way; inactive = no such curve, though single readings can be large or run the other way. A selection follows.
# Molecular target: Cytochrome P450 2C9 (Homo sapiens) (UniProt P11712)
# Assay: Cytochrome panel assay with activity outcomes
# Details: recombinant CYP, pro-luciferin dealkylation, luminescence, p450-cyp2c9; series mostly up to 57.1 µM; activity, negative = inhibition: at the top concentration
# % is set by controls: 0 for no effect and ±100 for the full control effect.
# Sequence of Cytochrome P450 2C9 (Homo sapiens) (P11712 whole entry, looked up): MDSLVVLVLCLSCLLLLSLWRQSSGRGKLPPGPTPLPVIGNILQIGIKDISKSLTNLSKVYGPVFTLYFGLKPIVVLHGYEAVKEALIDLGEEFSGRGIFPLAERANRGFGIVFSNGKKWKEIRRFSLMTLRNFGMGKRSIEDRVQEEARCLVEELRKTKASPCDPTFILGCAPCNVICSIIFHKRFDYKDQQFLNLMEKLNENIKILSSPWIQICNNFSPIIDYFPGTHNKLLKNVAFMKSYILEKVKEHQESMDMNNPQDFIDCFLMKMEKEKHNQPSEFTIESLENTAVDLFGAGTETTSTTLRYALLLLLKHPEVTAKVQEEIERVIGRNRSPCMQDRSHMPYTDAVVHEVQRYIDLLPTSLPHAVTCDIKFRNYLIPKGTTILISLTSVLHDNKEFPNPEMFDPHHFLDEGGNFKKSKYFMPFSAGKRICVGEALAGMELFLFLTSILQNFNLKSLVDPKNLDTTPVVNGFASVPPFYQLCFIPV
SMILES,"activity, negative = inhibition",AC50
Cc1ccccc1-c1cc(NCc2ccccc2)ncn1,-15.2% [at 2.29 µM] (inactive),
Cc1ccccc1-c1nc(NC2CC2)c2ccccc2n1,3.04% [at 2.29 µM] (inactive),
Cc1ccc(CS(=O)(=O)CCC(=O)NCCCOC(C)C)cc1,-10.3% (inactive),
CCc1ccc(NC(=O)C2CCN(S(=O)(=O)c3c(C)[nH]c(=O)[nH]c3=O)CC2)cc1,-27.8% (inactive),
COCC(=O)N1CCC2(CC1)CCN(C(=O)Nc1ccc(OC)cc1)CC2,22.2% (inactive),
CO[C@H]1COC(=O)[C@@H](Cc2ccccc2)NC(=O)[C@@H](C)COC(=O)CCC[C@@H]1C,18.6% [at 11.4 µM] (inactive),
COC(=O)C1CCC(C)(C(=O)Nc2ccccc2)C1(C)C (stereo not given),,7.94 µM (active)
Cc1ccc(NC(=S)NC(=O)c2c(-c3ccccc3Cl)noc2C)cc1,,1.41 µM (active)
Cc1sc(N/N=C/c2cccnc2)nc1-c1ccccc1,,0.355 µM (active)
Cc1ccc2nc(Nc3nc(-c4ccccc4)cc(=O)[nH]3)nc(C)c2c1,,2.82 µM (active)
Cc1ccc(SCCNC(=O)c2ccc(C)c(S(=O)(=O)Nc3ccccc3C)c2)cc1,,4.47 µM (active)
NCC(=O)Nc1ccc(Cl)cc1C(=O)c1ccc[nH]1,-20.4% [at 11.4 µM] (inactive),
CNCCNS(=O)(=O)c1cccc2cnccc12,-29.4% (inactive),
CCN1C(=O)[C@H]2[C@H]3[C@H](O)[C@H](O)C/C(=N/O[C@@H]4O[C@H](COC(C)=O)[C@@H](OC(C)=O)[C@H](OC(C)=O)[C@H]4OC(C)=O)[C@@H]3CC[C@@H]2C1=O,-1.58% [at 11.4 µM] (inactive),
COc1cc2nc(SCc3ccc(Cl)cc3Cl)n(Cc3cccs3)c(=N)c2cc1OC,,2.51 µM (active)
CC(=O)N1CCC2(CCCN(c3ccccc3)C2)CC1,-26% (inactive),
CCCNS(=O)(=O)c1ccc(OCC(=O)OC)cc1,,7.08 µM (active)
COc1ccccc1Cn1nnc2c(=O)[nH]c(C3CCN(C(=O)c4ccc(C)cc4)CC3)nc21,,5.62 µM (active)
O=C(c1cccc(F)c1)N1CCC2(CC1)CCN(c1ccccc1)CC2,-28.2% (inactive),
COc1ccc(NC(=S)N(CCc2nc3cc(C)c(C)cc3[nH]2)Cc2cccnc2)cc1,,7.94 µM (active)
Cc1nc2ncnn2c(C)c1CCC(=O)NCc1ccco1,15.9% (inactive),
COc1cccc(Cn2c(=O)c(-c3cccc(C#N)c3)nc3cnc(N4CCN(C)CC4)nc32)c1,-3.2% (inactive),
CCC(C)(C)N=C(NC#N)Nc1cccnc1,20.6% (inactive),

SMILES,"activity, negative = inhibition",AC50
CN1CCCC2(CCN(C(=O)c3cc(C(F)(F)F)cc(C(F)(F)F)c3)CC2)C1,6.14% (inactive),
CC1CN(C(=S)NC(=O)c2ccc([N+](=O)[O-])cc2)CC(C)O1 (stereo not given),-28.7% (inactive),
CC1CN(C(=O)COc2ncnc3ccccc23)CC(C)O1 (stereo not given),-10.4% (inactive),
CNC(=O)c1ccc(-c2sc3nc(N4CCOCC4)c4c(c3c2N)CC(C)(C)OC4)o1,,4.47 µM (active)
C[C@@H](N)[C@@H](C)Cc1ccccc1,-11% [at 11.4 µM] (inactive),
O=C(Cc1ccc(S(=O)(=O)N2CCOCC2)s1)Nc1nc2c(s1)CCCC2,,15.8 µM (active)
Cc1cccc(Nc2cc(Cl)nc(SCC(=O)O)n2)c1C,-23.8% (inactive),
C#CCOCCCC(=O)O,14.4% [at 11.4 µM] (inactive),
CC1=C(C#N)C(Nc2ccc(Cl)cn2)(C(F)(F)F)C(=O)N1 (stereo not given),,14.1 µM (active)
Cc1ccc(-c2nc(-c3nccc4ccccc34)oc2-c2ccccc2)cc1,-0.601% [at 11.4 µM] (inactive),
CC(=O)N[C@@H](CC(=O)O)C(=O)O,5.33% [at 25.6 µM] (inactive),
CN(CCC(=O)O)S(=O)(=O)c1ccccc1,22.4% [at 11.4 µM] (inactive),
Clc1ccccc1NN(Cc1ccccn1)c1ccccc1Cl,-64.2% [at 11.4 µM] (inactive),
COc1ccc(S(=O)(=O)Nc2ccc(F)cc2)c(C)c1C,,8.91 µM (active)
c1csc(CNc2nc(-c3ccoc3)nc3ccccc23)c1,-11.2% [at 2.29 µM] (inactive),
Cc1ccc(C(=O)Nc2nc3ccccc3n3nnnc23)cc1,-12.8% (inactive),
COc1ccccc1-c1nc(NCc2cccnc2)c2ccccc2n1,5.64% [at 2.29 µM] (inactive),
CCn1c(SCc2ccc(C#N)cc2)nnc1-c1ccc(S(=O)(=O)N2CCCCC2)cc1,,4.47 µM (active)
CCOC(=O)C1=C(N)n2c(s/c(=C\c3ccco3)c2=O)=C(C(=O)OCC)C1c1ccco1 (stereo not given),,1.26 µM (active)
C=CC1=C(C(=O)O)N2C(=O)[C@@H](NC(=O)/C(=N\OCC(=O)O)c3csc(N)n3)[C@@H]2SC1,6.6% [at 25.6 µM] (inactive),
CCOC(=O)Cc1cc(=O)n2[nH]c(C)c(C#N)c2n1,-6.59% (inactive),
CC1CCCN(C(=O)c2sc3cc([N+](=O)[O-])ccc3c2Cl)C1 (stereo not given),-13.6% (inactive),
COC(=O)C/C=C\[C@@H](C)[C@@H](/C=N\O[C@@H](C)c1cc(-c2c(C)cc(C)cc2C)no1)NS(=O)(=O)c1ccc(C)cc1,,2.51 µM (active)

SMILES,"activity, negative = inhibition",AC50
O=C1[C@H]2CCn3c(=O)n(-c4ccccc4)c(=O)n3[C@H]2[C@H](O)[C@H]2O[C@@H]12,-4.73% [at 11.4 µM] (inactive),
O=C1c2ccccc2C(=O)N1C[C@]1(C(=O)O)NCCS1(=O)=O,-4.49% [at 11.4 µM] (inactive),
Nc1ccn([C@@H]2O[C@H](COC(=O)C34CC5CC(CC(C5)C3)C4)[C@@H](O)[C@@H]2O)c(=O)n1,-0.936% [at 11.4 µM] (inactive),
O=C(O)c1ccc(Sc2nnnn2-c2ccccc2)c([N+](=O)[O-])c1,19% (inactive),
CCn1cnc2sc(C(=O)N3CCN(c4ccc(OC)cc4)CC3)c(C)c2c1=O,,7.94 µM (active)
CN1CCN(c2ccnc(-c3cccc(NS(C)(=O)=O)c3)n2)CC1,-3.66% [at 2.29 µM] (inactive),
NCCSc1nc(-c2ccccc2)c(-c2ccccc2)o1,-11.6% [at 11.4 µM] (inactive),
CCOC(=O)c1c(NC(=O)/C=C/c2ccc3c(c2)OCO3)sc(C)c1C,-7.1% (inactive),
O=C1C=C(NCC2CCCO2)C2(CCCCC2)O1 (stereo not given),-9.85% (inactive),
COc1ccccc1NC(=O)C1=C(C)Nc2nc(-c3ccc(N(C)C)cc3)nn2C1c1ccncc1 (stereo not given),,8.91 µM (active)
CCOC(=O)c1nnn(-c2nonc2N)c1-c1ccc(C)cc1,,11.2 µM (active)
C/C(CCN1CCc2nc(-c3ccccc3)c(-c3ccccc3)cc2C1)=N\OC[C@@H](C)[C@H](OCc1ccccc1)C(C)C,-9.58% [at 11.4 µM] (inactive),
COc1ccc(C2=NOC(C(=O)NCCN3CCOCC3)C2)cc1 (stereo not given),-10.2% (inactive),
Cc1noc(C)c1C(=O)N1CCC2(CC1)CN(c1ncccn1)C2,0.629% (inactive),
CCN1CCN(CCCNC(=O)c2cc3cc4ccc(OC)cc4nc3o2)CC1,6.59% (inactive),
O=C(O)[C@@H]1[C@@H](C(=O)O)[C@]23C[C@@]2(C(=O)O)[C@]2(C(=O)O)CCC3=C3CCCC312,14% [at 11.4 µM] (inactive),
CC(C)[C@H]1C(=O)C(C(N)=O)=C(O)[C@]2(O)C(=O)C3=C(O)c4c(O)ccc(N(C)C)c4C[C@H]3C[C@@H]12,-5.14% (inactive),
Cc1ccc(O)c(C(=O)c2cc(C#N)c(=O)n(-c3c(C)n(C)n(-c4ccccc4)c3=O)c2)c1,,15.8 µM (active)
Cc1ccc2c(CC(=O)OCc3cc(=O)n4c(n3)sc3ccccc34)coc2c1,,7.94 µM (active)
CC(C)n1nnnc1-c1cc(Cl)cc(Cl)c1,-15.1% (inactive),
CCCCc1c2ccccc2nc2[nH]c3ccccc3c12,-11.5% (inactive),
CCc1cc2c(=O)c(-c3nc4ccccc4n3C)c(C)oc2c(CN(CC)CC)c1O,,14.1 µM (active)
Clc1ccc(CC[C@H](Cn2ccnc2)Sc2c(Cl)cccc2Cl)cc1,,0.0126 µM (active)

SMILES,"activity, negative = inhibition",AC50
CC(=O)OC1CCC(OC(C)=O)c2c1n([O-])c(C)c(C)[n+]2=O (stereo not given),-6.01% (inactive),
COc1ccc(C2C(C(=O)c3ccco3)=C(O)C(=O)N2Cc2cccnc2)cc1OC (stereo not given),,inactive
O=C(OC(C(=O)NC1CCCC1)c1ccncc1)C1=Cc2ccccc2OC1 (stereo not given),,2.82 µM (active)
O=C(c1cccc(F)c1)N1CCC2(CCN(Cc3cc(C(F)(F)F)cc(C(F)(F)F)c3)CC2)CC1,-1.07% (inactive),
O=C1[C@H]2[C@H]3[C@H](O)[C@H](O)C/C(=N/OC[C@@H](O)COCc4ccco4)[C@H]3CC[C@@H]2C(=O)N1Cc1ccc2c(c1)OCO2,12.6% [at 11.4 µM] (inactive),
Cc1cnc(CNc2ccnc(-c3c(C)noc3C)n2)cn1,19.4% [at 2.29 µM] (inactive),
Cc1ccc(S(=O)(=O)CCC(=O)Nc2nc3c(s2)CCCC3)cc1,,1.12 µM (active)
CC(=O)N1CCC2(CCCN(Cc3ccccc3)C2)CC1,-9.6% (inactive),
CC(C)(C)c1ccc(OC(=O)Nc2ccc(O)c(C(=O)O)c2)cc1,-20.8% [at 11.4 µM] (inactive),
NC(=O)c1ccc(N2CCCCC2)c(N2C(=O)C3CC=CCC3C2=O)c1 (stereo not given),-18.8% (inactive),
Clc1ncccc1-c1nc2ccccc2n1Cc1ccccc1,,15.8 µM (active)
Cc1sc(NC(=O)c2ccco2)c(C(c2ccncc2)N2CCOCC2)c1C (stereo not given),,2.24 µM (active)
COCCNc1nc(-c2ccccc2OC)nc2ccccc12,5.14% [at 2.29 µM] (inactive),
C=CCSc1nc(Oc2ccccc2)c2sccc2n1,,8.91 µM (active)
CC(CC(=O)Nc1ccc(Cl)c([N+](=O)[O-])c1)c1ccccc1 (stereo not given),,14.1 µM (active)
Cc1cc([N+](=O)[O-])c(C)c(Br)c1C,20.3% [at 11.4 µM] (inactive),
Cn1nnnc1SCc1ccccc1[N+](=O)[O-],-16.4% (inactive),
COc1ccc(Oc2nccc(-c3ccc(F)cc3)c2C#N)cc1,-16.3% (inactive),
COc1ccc(-c2ccc(C(=S)N3CCN(C(C)=O)CC3)o2)cc1,,3.98 µM (active)
COc1cc(NC(=S)Nc2ccc(S(=O)(=O)N3CCOCC3)cc2)cc(OC)c1OC,,15.8 µM (active)
Nc1nc(Cl)nc2c1ncn2[C@@H]1O[C@@H](CO)[C@@H](O)[C@H]1O,-24.4% (inactive),
